From PMC4336329 (PLoS ONE, 2015)
Out of some 310,000 compounds screened, about 14,000 (4.5%) showed an effect of 50% or more. The effect is printed as a negative number. Many of the other results were omitted from the sample, so strong results are more common in it than they were.

Target: human ether-à-go-go-related gene (hERG) potassium channel (human, UniProt Q12809)
Test: primary screen, population patch clamp on CHO cells stably expressing hERG; higher = less effect of the substance
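Note: peak tail current of the secondary pulse compared with the same well before compound.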

Chain of human ether-à-go-go-related gene (hERG) potassium channel (Q12809 whole entry, looked up): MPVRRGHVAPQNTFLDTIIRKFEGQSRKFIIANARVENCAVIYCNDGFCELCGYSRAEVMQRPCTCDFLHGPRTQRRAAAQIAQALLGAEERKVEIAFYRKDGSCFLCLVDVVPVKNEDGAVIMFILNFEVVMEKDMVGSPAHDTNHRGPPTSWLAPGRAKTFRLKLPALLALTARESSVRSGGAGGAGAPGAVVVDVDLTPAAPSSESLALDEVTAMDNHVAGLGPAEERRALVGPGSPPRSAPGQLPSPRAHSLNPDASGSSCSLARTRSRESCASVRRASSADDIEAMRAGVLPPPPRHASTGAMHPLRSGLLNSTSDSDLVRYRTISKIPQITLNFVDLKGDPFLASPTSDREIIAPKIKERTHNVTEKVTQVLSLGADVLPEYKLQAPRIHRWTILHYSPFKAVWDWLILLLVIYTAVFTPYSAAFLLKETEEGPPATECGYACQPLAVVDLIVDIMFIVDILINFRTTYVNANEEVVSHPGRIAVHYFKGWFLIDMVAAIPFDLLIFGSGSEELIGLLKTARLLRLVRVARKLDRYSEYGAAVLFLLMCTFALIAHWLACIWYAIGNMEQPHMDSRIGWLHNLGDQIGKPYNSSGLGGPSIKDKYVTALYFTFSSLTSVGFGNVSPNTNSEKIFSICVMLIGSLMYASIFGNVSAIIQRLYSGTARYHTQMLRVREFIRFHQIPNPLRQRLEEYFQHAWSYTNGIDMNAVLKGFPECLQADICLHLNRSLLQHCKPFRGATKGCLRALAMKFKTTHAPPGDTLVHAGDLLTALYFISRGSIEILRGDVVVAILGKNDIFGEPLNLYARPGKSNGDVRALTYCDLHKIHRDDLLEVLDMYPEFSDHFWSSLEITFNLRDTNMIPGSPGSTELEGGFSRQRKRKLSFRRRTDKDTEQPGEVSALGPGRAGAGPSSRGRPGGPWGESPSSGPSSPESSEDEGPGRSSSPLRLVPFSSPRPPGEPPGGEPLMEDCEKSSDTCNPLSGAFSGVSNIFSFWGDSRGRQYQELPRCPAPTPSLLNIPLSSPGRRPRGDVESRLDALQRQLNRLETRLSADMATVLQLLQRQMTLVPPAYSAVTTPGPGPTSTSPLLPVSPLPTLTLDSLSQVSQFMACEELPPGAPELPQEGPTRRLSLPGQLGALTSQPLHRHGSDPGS

SMILES | hERG current change (%, negative = inhibition) at 10uM
Cc1ccc(-c2ccc(S(=O)(=O)NCC3CCCO3)cc2)cc1 (stereo not drawn) | 26.2%
CCOc1cc(NC(=O)c2ccco2)c(OCC)cc1NC(=O)COc1ccccc1C | 26.4%
CC(=O)c1ccc(S(=O)(=O)NCC(=O)N2CCN(C/C=C/c3ccccc3)CC2)cc1 | -38.7%
Cc1ccc(Sc2nc(-c3ccccc3)nnc2C(F)(F)F)cc1 | 11.7%
O=C(c1cccc(Cl)c1)C1CCCN(Cc2cccc3cnccc23)C1 (stereo not drawn) | -32.7%
O=C1C(=O)N(CC2CCCO2)C(c2ccco2)/C1=C(/O)c1ccc(F)cc1 (stereo not drawn) | -13.4%
O=C(Nc1nc2n(n1)C(c1ccccc1)CC(c1ccc(Cl)cc1)N2)c1ccco1 (stereo not drawn) | -53.1%
COc1cc(NS(=O)(=O)c2ccc(NC(=S)NC(=O)c3sc4ccccc4c3Cl)cc2)ncn1 | 16.3%
Cn1c(=O)c2c(ncn2CC(=O)N2CCN(c3ccccc3)CC2)n(C)c1=O | 0.318%
Cc1ccc(-c2nnc(SCc3ccc(C#N)cc3)n2Cc2ccco2)cc1 | -20.6%
COc1ccc(-c2ccc(C#N)c(SCC(=O)Nc3sc4c(c3C#N)CCC4)n2)cc1OC | 10.3%
Cc1ccccc1C(=O)Nc1ccc2nc3n(c(=O)c2c1)CCC3 | -9.1%
O=C(OCC(=O)c1ccc[nH]1)c1ccc(Cl)nc1 | -5.61%
CC(=O)Nc1ccc(NC(=O)CSc2ncnc3sc(C)c(C)c23)cc1 | 8.58%
Cc1cc(S(=O)(=O)Nc2ccc(C(=O)NCC3(N4CCCCC4)CCCCC3)cc2)ccc1F | -66.4%
COCCCn1c(SCC(=O)Nc2ccc3c(c2)OCCO3)nnc1-c1ccoc1C | -5.98%
CCN(CC)C(=O)C1CCC(CNS(=O)(=O)c2cccc3cccnc23)CC1 (stereo not drawn) | 4.52%
COc1cc2nc(Nc3ccc(C)c(Cl)c3)nc(N)c2cc1OC.Cl | 4.1%
CC(=O)Nc1ccc(CN(C)CC2CCCN(CCc3cccc(C(F)(F)F)c3)C2)cc1 (stereo not drawn) | -68.4%
Cc1ccc(NC(=O)c2ccc(NCCCN3CCC(C)CC3)c([N+](=O)[O-])c2)c(C)c1 | -19.4%
O=C(NCC1CCCO1)C(c1ccc(F)cc1)N(CCCN1CCOCC1)C(=O)c1ccc(-c2ccccc2)[nH]1 (stereo not drawn) | -26.2%
N=c1c(C(=O)NC2CCCC2)cc2c(=O)n3ccccc3nc2n1CCN1CCOCC1 | -91.9%
Cc1ccc(S(=O)(=O)N2CCN(C(=O)n3ccnc3)CC2)cc1 | -5.76%
Cc1ccc(C)c(OCc2cc(C(=O)N3CCN(C(=O)c4ccco4)CC3)no2)c1 | -10.7%

SMILES | hERG current change (%, negative = inhibition) at 10uM
COC(=O)c1cc(C)sc1NC(=O)CN1CCN(C(=O)C2CCCO2)CC1 (stereo not drawn) | -34.7%
O=C(Nc1cccc(C(=O)N2CCOCC2)c1)c1ccccc1Cl | -17%
O=C(Nc1cc2c(oc1=O)CCCC2=O)c1cccc(Cl)c1 | 4.61%
CCOC(=O)C1CCN(Cc2ccc(O)c(OC)c2)CC1 | -13.7%
NNC(=O)CN1C(c2ccc(Cl)cc2)=Nc2ccc(Br)cc2C1c1ccccc1 (stereo not drawn) | -53.3%
Nc1c(C(=O)c2ccc(Cl)cc2)sc2nc3c(cc12)CCC3 | 12%
CC1Cn2c(nc(=O)c3c2NCN(CCc2ccccc2)C3)S1 (stereo not drawn) | 13.5%
COc1cccc2c1OCC(CN1CCN(Cc3ccccc3F)C(CCO)C1)=C2 (stereo not drawn) | -19.3%
Cn1c(OCc2cccnc2)nc2c1c(=O)n(Cc1ccc(Cl)cc1)c(=O)n2C | -51.1%
O=C(N[C@@H]1CCC(=O)N(CC[C@H](Sc2ccccc2)c2ccccc2)CC1)OCc1ccccc1 | -24%
NS(=O)(=O)c1ccc(CNS(=O)(=O)c2ccc3ccccc3c2)cc1 | 1.74%
CC(C)c1ccc(NC(=O)CN2C(=O)NC3(CCCC3)C2=O)cc1 | 5.63%
Fc1ccc(C[n+]2c(-c3ccccc3)cc(-c3ccccc3)cc2-c2ccccc2)cc1.[O-][Cl+3]([O-])([O-])[O-] | -71.5%
CCOC(=O)N1CCC(NC(=O)CC2C(=O)NCCN2Cc2ccccc2)CC1 (stereo not drawn) | -1.48%
CCc1cc2c(CN3CCN(CCO)CC3)cc(=O)oc2cc1O | 15.6%
Cc1ccc(-n2[nH]c(C)c(C=NCc3ccncc3)c2=O)cc1 | -54.5%
Cl.NC(=NC1CCCCC1)c1ccc(Cl)cc1 | -39.2%
CCc1nnc(NC(=O)c2cc([N+](=O)[O-])ccc2N2CCOCC2)s1 | -15%
NS(=O)(=O)c1cccnc1Nc1cccc(Cl)c1 | 11.8%
CCOCCNC(=O)c1ccc2c3c(cccc13)CC2 | 3.39%
COc1ccc(C2CC(c3ccc(Cl)cc3Cl)Nc3nc(N)nn32)cc1OC (stereo not drawn) | -18.7%
CCN(CC)c1ccc(NC(=O)CN2CCN(CC(=O)Nc3ccccc3OC)CC2)cc1 | -26.9%
COc1ccc(/C=C/C(=O)NC(C)(C)C)cc1S(=O)(=O)N1CCOCC1 | -15.2%
COc1ccc(Nc2nc(NCCN3CCOCC3)nc(Nc3ccc(OC)cc3)n2)cc1 | -78.2%

SMILES | hERG current change (%, negative = inhibition) at 10uM
Cc1[nH][nH]c(=O)c1C(c1ccc(-c2cccc(C(=O)O)c2)o1)c1c(C)[nH][nH]c1=O | 19.2%
Cc1ccsc1/C=N/NC(=O)c1ccc2nc[nH]c2c1 | -2.67%
O=[N+]([O-])c1ccc(N2CCN(c3ccccc3O)CC2)cc1 | -0.173%
CCOc1ccc(N2CC(C(=O)NCCN3C(=O)S/C(=C\c4cccnc4)C3=O)CC2=O)cc1 (stereo not drawn) | -0.149%
COc1ccc(S(=O)(=O)NC2CC(C)(C)NC(C)(C)C2)c2ccccc12 | 6.47%
CN(C(=O)C1CCOC1)c1nnc(-c2cnccn2)s1 (stereo not drawn) | 11.1%
C=C(C)CNc1cc(S(=O)(=O)N2CCOCC2)ccc1Oc1ccccc1 | -21.3%
COc1nc(NCCN2CCOCC2)nc(Nc2ccc([N+](=O)[O-])cc2)n1 | -50.7%
COc1ccc(Cl)cc1NC(=O)COc1cccc(-n2cnnn2)c1 | 10.3%
O=C(N/N=C/c1ccc(O)cc1)/C(=C/c1ccc([N+](=O)[O-])cc1)NC(=O)c1ccccc1 | 8.54%
O=C(NC(=S)Nc1cccnc1Cl)c1ccc(Cl)cc1 | 15.5%
Cc1ccc(-n2nnnc2SCC(=O)Nc2cccc(NC(=O)c3ccco3)c2)cc1C | -6.49%
Cc1ccccc1CSCc1ccc(C(=O)NCCCN2CCOCC2)o1 | -47.6%
CC(C)CNC(=S)NC1CC2CCCC(C1)N2Cc1cccs1 (stereo not drawn) | -34.8%
CCOc1cc(CN2CCCC(CO)(Cc3ccc(F)cc3F)C2)ccc1OC (stereo not drawn) | -55.9%
COc1ccc(-n2cnnc2SCC(=O)N2CCN(c3ccccc3)CC2)cc1 | -36.2%
O=C(Sc1ccc(Cl)cc1)c1cccc(Cn2cc(C(F)(F)F)ccc2=O)c1 | 18.6%
Cc1occc1C(=O)NC1CCCN(Cc2ccc(Cl)cc2)C1 (stereo not drawn) | -38.4%
O=C(CCN1C(=O)c2ccccc2C1=O)N1CCN(Cc2ccccc2)CC1 | -22.8%
CCOC(=O)C1(CCc2ccccc2)CCN(C(=O)C2CCCO2)CC1 (stereo not drawn) | -13%
CCOC(=O)c1ccc(S(=O)(=O)NNC(=O)COc2cccc(C)c2)cc1 | 34.6%
CC(=O)c1cccc(-n2nnnc2SCC(=O)Nc2cccc(NC(=O)c3ccco3)c2)c1 | -60.7%
CCCc1nc2oc3c(=O)[nH]cnc3c2c2c1CCCC2 | -56.5%
COC(=O)[C@@]1(Cc2ccc(F)cc2)[C@H]2c3cc(C(=O)N(C)C)n(Cc4ccccn4)c3C[C@H]2CN1C(=O)c1ccccc1 | -53.4%

SMILES | hERG current change (%, negative = inhibition) at 10uM
CCOC(=O)N1CCC(NC(=O)COc2cc(=O)n(C)c3ccccc23)CC1 | 6.6%
CN(CCc1ccccn1)Cc1ccc(Cl)cc1 | -53.7%
CSc1nc(Cc2ccc(Cl)cc2)nc2ccccc12 | -16.7%
CCOc1ccc(S(=O)(=O)Nc2cccc(C(=O)N(C)Cc3cccc(OC)c3OC)c2)cc1 | -11.6%
CCN1CCN(c2cc(C)c3cc(NC(=O)c4ccc5c(c4)OCO5)ccc3n2)CC1 | -38.6%
Cc1nn(C(C)C)c(C)c1CN1CCC(C(=O)Nc2cccc(-c3cccc(F)c3)c2)CC1 | -67.8%
O=C(Cn1cc([N+](=O)[O-])cn1)Nc1ccccn1 | 16.1%
CCN1CCCC(OC(=O)C(c2ccccc2)c2ccccc2)C1.Cl (stereo not drawn) | -66.1%
CCCCN1C(=O)C(C)=C(C)C1OCCc1ccc(OC)c(OC)c1 (stereo not drawn) | 18.2%
COc1ccccc1NC(=O)CSc1nnc(Cc2cccs2)n1C | 5.99%
CCOC(=O)N1CCC(NS(=O)(=O)c2ccc3c(c2)CCN3C(C)=O)CC1 | -0.517%
Cc1ccc2oc(=O)c3cc(C(=O)NCCCN4CCCCCC4)sc3c2c1 | -40.2%
CC1CCC(C(=O)c2c(O)c3ccccc3oc2=O)CC1 (stereo not drawn) | 15.9%
C=CCN1CC[C@]23c4c5ccc(O)c4O[C@H]2/C(=N/NC(=O)c2ccccc2)CC[C@@]3(O)[C@H]1C5 | -69.1%
O=C(CNc1cccc2ccccc12)N/N=C/c1cccc(Oc2ccccc2)c1 | 18.2%
Cl.OC(COc1ccccc1)CN1CCC(Cc2ccccc2)CC1 (stereo not drawn) | -79.3%
CC(=O)c1cc(CN2CCN(CCC(C)C)C(CCO)C2)cs1 (stereo not drawn) | -5.53%
CC(C)c1cc(C(=O)NCCc2ccccc2)no1 | -40.1%
CS(=O)(=O)N(CC(=O)N1CCN(Cc2ccccc2)CC1)c1ccc(F)cc1 | -3.35%
CCOc1ccc(OCC)c(NC(=O)CN(c2ccc(C)cc2)S(=O)(=O)c2c(C)noc2C)c1 | 3.31%
O=C(CCl)NNc1nc(-c2ccccc2)c2cc(Cl)ccc2n1 | 1.46%
CCN(CCCNC(=O)COc1cc(=O)n(C)c2ccccc12)c1cccc(C)c1 | -51%
COC(=O)c1ccccc1NC(=O)NC1CCN(Cc2ccccc2)CC1 | -31.1%
Cn1c(NC(=O)c2ccc(F)cc2)nc2ccccc21 | 21.5%
